# Test results as given in PubChem BioAssay AID1445 (SRMLSC, 2008).
# About 910 (0.41%) of roughly 220,000 compounds were called active.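 Rule for the calls: active = primary inhibition above the hit cutoff, then over 50% inhibition at one or more dose response concentrations (cut at about 23% in these data, passing the limit was not always enough); inconclusive = conflicting primary data, or primary hits not chosen for dose response; inactive = low primary inhibition, or under 50% at every dose.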 The full list was thinned out, with actives kept by preference. Entries with a potency or affinity are not part of this list.
# Target: Aminopeptidase N (Plasmodium falciparum (isolate 3D7)) (UniProt O96935)
# Sequence (O96935 whole entry, looked up): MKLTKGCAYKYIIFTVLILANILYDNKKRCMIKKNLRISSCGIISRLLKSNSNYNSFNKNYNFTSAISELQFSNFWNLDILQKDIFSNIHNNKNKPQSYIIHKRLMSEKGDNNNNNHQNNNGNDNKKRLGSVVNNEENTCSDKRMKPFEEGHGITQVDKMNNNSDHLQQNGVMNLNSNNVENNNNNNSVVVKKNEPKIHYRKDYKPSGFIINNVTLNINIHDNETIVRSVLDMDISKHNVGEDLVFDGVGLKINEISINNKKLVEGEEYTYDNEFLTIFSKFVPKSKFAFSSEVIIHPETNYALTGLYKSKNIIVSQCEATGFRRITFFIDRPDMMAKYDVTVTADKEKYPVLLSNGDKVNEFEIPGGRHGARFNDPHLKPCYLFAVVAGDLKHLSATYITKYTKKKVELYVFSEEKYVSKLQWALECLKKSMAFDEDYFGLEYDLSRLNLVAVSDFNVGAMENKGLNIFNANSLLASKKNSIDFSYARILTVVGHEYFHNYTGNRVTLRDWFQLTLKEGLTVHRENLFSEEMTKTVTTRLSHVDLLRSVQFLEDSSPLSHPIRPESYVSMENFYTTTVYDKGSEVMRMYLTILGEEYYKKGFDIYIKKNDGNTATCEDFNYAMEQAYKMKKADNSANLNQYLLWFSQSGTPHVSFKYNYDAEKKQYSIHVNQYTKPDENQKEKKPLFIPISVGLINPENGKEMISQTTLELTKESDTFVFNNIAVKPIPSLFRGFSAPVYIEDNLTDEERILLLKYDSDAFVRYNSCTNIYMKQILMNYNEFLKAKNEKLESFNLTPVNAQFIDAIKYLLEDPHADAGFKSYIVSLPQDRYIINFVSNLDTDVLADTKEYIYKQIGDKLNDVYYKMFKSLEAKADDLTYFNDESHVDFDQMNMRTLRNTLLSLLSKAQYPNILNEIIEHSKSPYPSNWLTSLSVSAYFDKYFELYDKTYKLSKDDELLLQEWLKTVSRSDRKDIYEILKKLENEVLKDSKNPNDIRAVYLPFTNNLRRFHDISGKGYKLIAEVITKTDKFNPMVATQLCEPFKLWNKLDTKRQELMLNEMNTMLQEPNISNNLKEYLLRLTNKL
# Assay: malaria alanyl aminopeptidase activity blockers – biochemical, fluorogenic H-Leu-NHMec substrate, 1536-well (AID 1445);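 note: plate controls were DMSO full reaction for no effect and no enzyme background for full effect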
# Settings: recombinant M1AAP, H-Leu-NHMec fluorogenic kinetic assay; at 30 µM, active compounds read high unless noted
row,SMILES,inhibition
1,Oc1c(Br)cc2oc3c(c2c1CNCc1ccccc1)CCCC3,33.9% (active)
2,Cc1ccc(-c2c(C#N)c(N)n3c(nc4ccccc43)c2C#N)cc1,25.5% (active)
3,COc1ccccc1NC(=S)N1CCCC1,8.78% (inactive)
4,Cc1csc(SCC(=O)Nc2cccc(S(=O)(=O)N3CCOCC3)c2)n1,0% (inactive)
5,NS(=O)(=O)c1ccc(N/C=C\C(=O)c2ccncc2)cc1,13% (inactive)
6,COC(=O)CNC(=O)C(C)NC(=O)OCc1ccccc1 (configuration not stated),3.83% (inactive)
7,CCCCCc1nc2sc3c(c2c(=O)n1NC(=O)c1ccc([N+](=O)[O-])cc1)CC(C)(C)OC3,4.81% (inactive)
8,COc1ccc(N2CCN(CC(=O)N3CCC(C)CC3)CC2)cc1,24.4% (active)
9,CCC(C)(C)NC(=O)CN(C(=O)CCC(=O)Nc1cc(C)ccn1)c1ccc2c(c1)OCO2,10.3% (inactive)
10,CCc1cc2c(-n3nc(C)cc3C)ncnc2s1,4.83% (inactive)
11,CCCOC(=O)c1ccc(Cl)c(NC(=O)c2cccnc2)c1,8.87% (inactive)
12,Cc1nc(S/C(=C/c2ccc(-c3cccc(Cl)c3)o2)C(=O)O)n[nH]1,-8.13% (inactive)
13,Cc1ccc(CNC(=O)C2CCCN(S(=O)(=O)c3cnc[nH]3)C2)cc1 (configuration not stated),-2.21% (inactive)
14,Cc1ccc(CN2C3CCCC2CC(NC(=O)c2ccc(C)cc2)C3)cc1 (configuration not stated),-1.65% (inactive)
15,CCN(CC)Cc1c(O)ccc2c(-c3ccccc3)cc(=O)oc12,8.74% (inactive)
16,CCc1nc2sc3c(c2c(=O)n1N)CC(C)(C)OC3,-0.3% (inactive)
17,Fc1ccc(C2=Nn3c(nnc3-c3ccco3)SC2)cc1,4.7% (inactive)
18,COc1ccc(/C=C/C(=O)c2ccc(Cl)s2)cc1O,9.54% (inactive)
19,CCCCNC(=O)C1CCN(S(=O)(=O)c2cnc[nH]2)CC1,14.7% (inactive)
20,O=C(CCCO)CCCCCCCCC[C@H]1N[C@H](CO)[C@@H](O)[C@@H]1O,7.45% (inactive)
21,N#CC1=C(N)OC2=C(C(=O)CCC2)[C@]12C(=O)N(CC(N)=O)c1ccccc12,9.16% (inactive)
22,O=C(NNS(=O)(=O)c1ccccc1F)c1sccc1-n1cccc1,1.58% (inactive)
23,O=C(Nc1ccccc1N1CCOCC1)c1cccnc1,-1.63% (inactive)
24,CCCCCCOc1ccc(C(=O)NCCCn2ccnc2)cc1,-4.66% (inactive)
25,Cc1cc(NC(=O)CSc2nc3ccsc3c(=O)n2CCCCC(=O)O)no1,7.32% (inactive)

row,SMILES,inhibition
1,COc1ccc2c(c1)OC13CCCCC1C2C(C(=O)c1ccccc1)C(=O)N3 (configuration not stated),-8.77% (inactive)
2,Cc1cc(O)c(C=Nc2cccc(Cl)c2)c(=O)o1,13.6% (inactive)
3,Cc1onc(-c2c(F)cccc2Cl)c1C(=O)Nc1ccc(S(=O)(=O)Nc2ncccn2)cc1,13.8% (inactive)
4,Cn1nc(C(=O)Nc2sc3c(c2C#N)CCCC3)ccc1=O,4.41% (inactive)
5,Cc1ccc2[nH]c(=O)c(CNC(C)C)cc2c1,11.4% (inactive)
6,CCN(CC)c1cc(C)c2cc(NC(=O)c3ccc(Br)o3)ccc2n1,8.17% (inactive)
7,O=C(NCCc1nc2ccccc2[nH]1)c1ccco1,-3.58% (inactive)
8,CC1(C)CC(=O)c2cc(OCC(=O)NCCN3CCCc4ccccc43)ccc2O1,6.69% (inactive)
9,CC1CCC(NC(=O)C2CCN(S(=O)(=O)c3ccc4nc5c(c(C(=O)O)c4c3)CC(C)CC5)CC2)CC1 (configuration not stated),7.59% (inactive)
10,Cc1ccc(OCC(=O)N2CCN(c3nnc(-c4ccc(C)cc4)c4ccccc34)CC2)cc1,14.1% (inactive)
11,CCOC(=O)NCc1cc(-c2nn(C)c(=O)c3ccccc23)ccc1C,-0.16% (inactive)
12,CC(C)NCc1c(O)c(Br)cc2oc3c(c12)CCCC3,9.95% (inactive)
13,O=C(NCCCc1ccccc1)C1CC(=O)N(c2ccc3c(c2)OCCO3)C1 (configuration not stated),2.32% (inactive)
14,COc1cc(/C=C2/NC(=O)N(Cc3ccccc3F)C2=O)cc(OC)c1O,11% (inactive)
15,CC(C)Oc1ccc2ccccc2c1C=O,23.8% (active)
16,CCN1C(=O)/C(=C2\SC(=S)N(CC3CCCO3)C2=O)c2ccccc21 (configuration not stated),2.68% (inactive)
17,Cc1ccc2c(c1)-c1c(cnn1CC(=O)N1CCCN(Cc3ccccc3F)C1)CO2,26.4% (active)
18,COc1ccc(NC(=O)C2CCN(S(=O)(=O)c3cccc4cccnc34)CC2)cc1OC,2.6% (inactive)
19,O=c1[nH]c2cc3c(cc2cc1CN(Cc1cccnc1)Cc1nnnn1Cc1ccco1)OCCO3,26.5% (active)
20,O=C(O)CCC(=O)N1N=C(c2ccccc2)CC1c1ccc2nccnc2c1 (configuration not stated),12% (inactive)
21,CN(Cc1cnccn1)Cc1nc(Cc2cccc(F)c2)no1,2.76% (inactive)
22,CC(C)(C)c1ccc(C(=O)NNC(=O)c2ccc(Cl)cc2)cc1,0.45% (inactive)
23,COc1cc(/C=C2\SC(=S)N(Nc3ccccc3)C2=O)ccc1O,13.9% (inactive)
24,COC(=O)c1sccc1NC(=O)CSCCc1ccccn1,4.36% (inactive)
25,CCC(C)(C)NC(=O)CN(Cc1ccccc1Cl)C(=O)CCC(=O)Nc1cc(C)ccn1,1.69% (inactive)

row,SMILES,inhibition
1,COc1cc2c(cc1OC)CN(C(=O)CSc1nc(C)cc(C)c1C#N)CC2,3.39% (inactive)
2,Cc1ccc(CSc2nc3sc(C)c(C)c3c(=O)n2Cc2ccco2)cc1,9.77% (inactive)
3,Cc1ccc(-n2c(C)nc3c(cnn3-c3ccc(C)c(C)c3)c2=O)cc1C,2.27% (inactive)
4,COC(=O)n1c(=O)oc2ccccc21,6.55% (inactive)
5,Cc1cc2oc(=O)cc(CN3CCC(C)CC3)c2c(C)c1Cl,8.55% (inactive)
6,CC(C(=O)NC1C(=O)N2C(C(=O)O)=C(CSc3nnnn3C)CSC12)n1cc(Cl)cn1 (configuration not stated),6.59% (inactive)
7,CCC(=O)N1CCN(C(C)=O)C1c1ccccc1 (configuration not stated),-1.61% (inactive)
8,CCOc1cc(/C=C2\C(=O)N(c3nc(-c4ccc(Br)cc4)cs3)N=C2c2ccccc2)ccc1O,15.7% (inactive)
9,Cc1ccc(C(=O)Nc2nc3nc(-c4ccccc4)cc(=O)n3[nH]2)cc1,25.9% (active)
10,COC(=O)Cc1c(C)c2ccc(OC(C)C)cc2oc1=O,4.34% (inactive)
11,CC(C)(C)NS(=O)(=O)c1ccc(CCC(=O)NCc2ccc3c(c2)OCO3)cc1,18.7% (inactive)
12,COC(=O)CSc1ncnc2scc(-c3ccccc3)c12,8.48% (inactive)
13,Cc1cc(C)nc(NS(=O)(=O)c2ccc(N3C(=O)c4ccccc4C3=O)cc2)n1,0.35% (inactive)
14,Cc1nn(-c2ccccc2)c(C)c1/C=N/NC(=O)c1cc(C23CC4CC(CC(C4)C2)C3)[nH]n1,8.14% (inactive)
15,OC(c1cccs1)c1nccc2ccccc12 (configuration not stated),-3.89% (inactive)
16,CCOC(=O)c1ccccc1NC(=O)c1cn(-c2ccc(C)c(C)c2)c(=O)c2ccccc12,1.24% (inactive)
17,COC(=O)CSc1[nH]c2ccc(F)cc2c1[N+](=O)[O-],13% (inactive)
18,CCOc1ccc(CCNC(=O)COC(=O)c2cc(OC)cc(OC)c2)cc1OCC,6.82% (inactive)
19,OC1CCN(c2ncnc3c2nnn3Cc2c(F)cccc2Cl)CC1,-1.3% (inactive)
20,O=C(NNC(=O)c1ccccc1O)c1ccco1,5.04% (inactive)
21,Cc1ccc(C)c2[nH]c(=O)c(C(c3nnnn3Cc3ccccc3)N3CCc4ccccc4C3)cc12 (configuration not stated),7.95% (inactive)
22,O=C(Nc1ccc2oc(-c3ccc(F)cc3)nc2c1)c1ccccc1F,-4.88% (inactive)
23,CCN1CCN(Cc2cc(=O)oc3ccc(Cl)cc23)CC1,1.72% (inactive)
24,CCc1ccc2[nH]c(=O)c(CN(Cc3ccccc3)Cc3nnnn3Cc3ccco3)cc2c1,13.2% (inactive)
25,COCCNC(=O)COc1ccccc1Cl,17.4% (inactive)

row,SMILES,inhibition
1,CC(C)C1C(C#N)=C(N)Oc2n[nH]c(-c3cccs3)c21 (configuration not stated),5.75% (inactive)
2,CC(=O)c1cccc(NC(=O)N2CCCC2C(=O)Nc2cccc(C)c2)c1 (configuration not stated),1.86% (inactive)
3,O=S(=O)(Nc1nc2ccccc2nc1Cl)c1ccc2c(c1)OCCO2,15.8% (inactive)
4,Cc1cc(NS(=O)(=O)c2ccc(Nc3nc(-c4sc(C)nc4C)cs3)cc2)no1,23.9% (active)
5,COc1ccc(N(CC(=O)Nc2ccccc2C(=O)O)S(=O)(=O)c2ccc(C)c([N+](=O)[O-])c2)cc1,6.07% (inactive)
6,O=S(=O)(c1ccccc1)c1nc(NCc2ccccc2)sc1Cl,3.65% (inactive)
7,COc1cc(/C=C2\SC(c3ccc(C)cc3)=NC2=O)cc(OC)c1O,19.7% (inactive)
8,COc1ccc2nc(SCC(=O)N3CCCCCC3)c(C#N)cc2c1,6.08% (inactive)
9,CCCOc1ccc(CSc2n[nH]c(C)n2)cc1,8.48% (inactive)
10,CCOC(=O)C(Cc1c[nH]c2ccccc12)NC(=O)c1ccco1 (configuration not stated),-3.49% (inactive)
11,CC(C)(C)NC(=O)NC(=O)CN1CCN(c2cccc(Cl)c2)CC1,-0.55% (inactive)
12,CCOC(=O)c1c(NC(=O)CSc2nnc(C)c(=O)[nH]2)sc(C)c1C,6.77% (inactive)
13,CC1(C)CC(=O)C(C=NCCN2CCN(C(=O)c3ccc(Br)cc3)CC2)=C(O)C1,2.26% (inactive)
14,O=C(O)c1c2c(nc3ccc(S(=O)(=O)N4CCC(C(=O)NC5CCCCCC5)CC4)cc13)CCCC2,23.1% (inactive)
15,Cc1ccc(S(=O)(=O)N2CCCCC2)cc1NC(=O)CSc1nnc(N)s1,11.9% (inactive)
16,COc1cc(OC)cc(-c2nnc(SCC(=O)N(Cc3ccccc3)C(C)(C)C)o2)c1,1.01% (inactive)
17,C=CCn1c(COc2ccc(Cl)cc2)nnc1SCC(=O)N/N=C/c1cccc(O)c1,6.07% (inactive)
18,O=C(C1=C(O)C(=O)N(CCc2ccccc2)C1c1cccnc1)c1ccco1 (configuration not stated),9.09% (inactive)
19,Cc1ccc(C(=O)NCC(=O)OCC(=O)NCCc2ccccc2)s1,0.53% (inactive)
20,O=C(Nc1ccc(-n2ccnc2P(=O)(O)c2ccccc2)cc1)c1ccccc1Cl,75.1% (active)
21,O=C(O)c1ccccc1C(=O)NNc1cccc(Cl)n1,0.28% (inactive)
22,CCN(CC)CCCOC(=O)c1ccc(OC)cc1O,1.55% (inactive)
